# In the library only some 11% were active in any assay of this set; here they are far more common.
# RGS12 GoLoco inh – qHTS Assay for Inhibitors of RGS12 GoLoco Motif Activity (Red Fluorophore); Guanine nucleotide-binding protein G(i) subunit alpha-1 (Homo sapiens), P63096; actives 0.44% (n = 230,000); Gai1:RGS12 GoLoco peptide FP, rhodamine, 10 min; Potency, µM (series often up to 61.6 µM), without a hit: at the highest dose activity, negative = inhibition, actives largely listed as inhibitors; active = well fitted inhibition curve with a large enough effect, not every such curve was filed as active; inactive = no such curve, though single readings can be large or run the other way; note: potency is the fitted concentration of half-maximal effect; % is set by controls: 0 for no effect and ±100 for the full control effect; nearly all actives have a fitted effect of over 30% in size
# HTT ATP protect – qHTS Multiplex Assay to Identify Dual Action Probes in a Cell Model of Huntington: Cytoprotection (ATP); PC12 HTT-Q103 induced, cytoprotection, ATP luminescence, 40 h; Potency, µM (doses to about 56.4 µM), for the others: cytoprotection (ATP increase), actives largely listed as activators; actives 0.14% (n = 230,000); AID 1471, 2008; note: potency is the fitted concentration of half-maximal effect; % of control where 0% means no effect; nearly all actives have a fitted effect of over 45% in size
#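 Compounds added alongside 100 nM tebufenozide, which induces toxic Q103 huntingtin exon 1-GFP in stable PC12 cells; surviving cells quantified by luminescent ATP measurement. Medium: phenol red-free DMEM, 5% equine and 5% calf serum.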
# PNC inhibitor – High Content Assay for Compounds that inhibit the Assembly of the Perinucleolar Compartment; AID 2417, 2010; activity change (PNC), negative = inhibition, % at 10 µM; actives 3.1% (n = 140,000); PC3M PTB-GFP, PNC prevalence imaging, 16 h; hits give low values;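 active = readout at or below -70, meaning at least 70% loss of cells showing the perinucleolar compartment, a nuclear body marking cancer cells; inconclusive = readout between -30 and a set limit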;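 note: plate controls were DMSO wells for no effect and camptothecin positive control wells for full effect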
#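 Read-out is percentage of cells bearing a perinucleolar compartment, from automated 20x imaging of fixed, Hoechst-stained PC3M PTB-GFP cells. Cells were seeded 4 h, then exposed 16 h to compound (23 nl of library stock) in duplicate plates.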
# HPGD block – qHTS Assay for Inhibitors of HPGD (15-Hydroxyprostaglandin Dehydrogenase); 15-hydroxyprostaglandin dehydrogenase [NAD(+)] (Homo sapiens), P15428; purified HPGD, NADH fluorescence kinetic, PGE2 substrate; actives 4.3% (n = 150,000); Potency, µM, for inactives: top-dose activity change, negative = inhibition, hits mostly inhibitors; AID 894, 2007; active = well fitted inhibition curve with a large enough effect, not every such curve was filed as active; inconclusive = small, poorly fitted or top-dose-only effect, or another doubt; inactive = no such curve, though single readings can be large or run the other way; note: potency is the fitted concentration of half-maximal effect; % is set by controls: 0 for no effect and ±100 for the full control effect
# Target sequence (P15428 whole entry, looked up): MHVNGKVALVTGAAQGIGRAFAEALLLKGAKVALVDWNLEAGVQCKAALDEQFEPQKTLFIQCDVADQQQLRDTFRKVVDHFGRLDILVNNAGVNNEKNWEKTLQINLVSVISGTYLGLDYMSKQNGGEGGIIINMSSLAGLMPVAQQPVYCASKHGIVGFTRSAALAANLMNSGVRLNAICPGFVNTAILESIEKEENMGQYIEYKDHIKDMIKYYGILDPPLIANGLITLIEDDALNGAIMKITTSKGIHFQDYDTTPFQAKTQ
#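 20 nM HPGD preincubated 15 min at room temperature with compound in 50 mM Tris-HCl pH 8, 0.01% Tween 20. Started with 1 mM NAD+ and 30 uM prostaglandin E2; NADH fluorescence (360/450 nm) read 5 times over 30-s intervals, last minus first.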
# HTT aggregate – qHTS Multiplex Assay to Identify Dual Action Probes in a Cell Model of Huntington: Aggregate Formation (GFP) | PC12 HttQ103-GFP aggregates, Acumen cytometry, 40 h | Potency, µM (doses to about 46.1 µM), without a hit: at the top dose activity change, negative = inhibition, hits mostly inhibitors | actives 1.1% (n = 220,000); note: potency is the fitted concentration of half-maximal effect; % is set by controls: 0 for no effect and ±100 for the full control effect; nearly all actives have a fitted effect of over 60% in size
#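 Read-out: GFP aggregate count by laser scanning cytometer (488 nm excitation, 500-530 nm emission, 1–25 µm objects >6 SD above background). Cells: PC12, inducible HTTex1-Q103-GFP, 100 nM tebufenozide; compounds titrated.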
# ALDH1A1 inh – qHTS Assay for Inhibitors of Aldehyde Dehydrogenase 1 (ALDH1A1); actives 7.3% (n = 220,000); Purified ALDH1A1, NADH fluorescence, propionaldehyde substrate; Aldehyde dehydrogenase 1A1 (Homo sapiens), P00352; Potency, µM (series often up to 75.3 µM), for the others: top-dose activity, negative = inhibition, usual class: inhibitors; active = well fitted inhibition curve with a large enough effect, not every such curve was filed as active; inconclusive = small, poorly fitted or top-dose-only effect, or another doubt; inactive = no such curve, though single readings can be large or run the other way;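 note: potency is the fitted concentration of half-maximal effect; plate controls were no enzyme wells and a reference inhibitor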
# Target sequence (P00352 whole entry, looked up): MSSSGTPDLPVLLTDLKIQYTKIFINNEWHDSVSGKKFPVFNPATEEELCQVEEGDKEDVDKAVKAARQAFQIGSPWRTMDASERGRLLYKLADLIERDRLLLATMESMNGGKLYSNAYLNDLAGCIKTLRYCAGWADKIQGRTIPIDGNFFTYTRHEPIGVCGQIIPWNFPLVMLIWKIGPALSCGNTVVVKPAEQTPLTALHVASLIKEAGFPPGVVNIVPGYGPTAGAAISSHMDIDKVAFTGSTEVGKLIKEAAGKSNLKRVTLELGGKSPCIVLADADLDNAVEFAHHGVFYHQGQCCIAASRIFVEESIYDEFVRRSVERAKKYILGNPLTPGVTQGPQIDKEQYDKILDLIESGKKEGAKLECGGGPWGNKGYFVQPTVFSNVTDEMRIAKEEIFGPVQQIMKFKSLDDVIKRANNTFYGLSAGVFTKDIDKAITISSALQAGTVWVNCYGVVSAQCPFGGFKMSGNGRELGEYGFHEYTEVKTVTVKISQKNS
# * marks the source's active call; other numbers are inactive results; u = inconclusive; x = not tested or not shown; [ ] = remark or other dose. Unless noted, calls come from the whole dose curve; as a rule, active = well fitted curve in the direction sought with a large enough effect; inconclusive = small, poorly fitted or top-dose-only effect, or another doubt; inactive = no such curve, though single readings can be large; an effect the other way counts as inactive or inconclusive.
SMILES,RGS12 GoLoco inh,HTT ATP protect,PNC inhibitor,HPGD block,HTT aggregate,ALDH1A1 inh
C=C1CCC(O)C/C1=C/C=C1\CCC[C@]2(C)[C@@H]([C@H](C)/C=C/[C@H](C)C(C)C)CC[C@@H]12 (some centres not stated),2.1%,10.9%,x,x,4.0%,x
COC(=O)C1=C(C)N(CCc2c[nH]c3ccccc23)C(=O)C1,149.5%,3.7%,x,x,5.4%[9.22 µM],u
CN(CCC#N)C(=O)CC1(Cc2ccccc2)CCOC(C)(C)C1 (configuration not stated),-1.0%,-24.8%[10 µM],x,x,-25.2%[9.22 µM],x
COc1ccc(NC(=O)C2CCCO2)cc1Cl (configuration not stated),-14.2%,5.0%,17.6,15.8µM*,-5.7%,u
CCOc1ccc(N2CC(C(=O)Nc3c(C)n(C)n(-c4ccccc4)c3=O)CC2=O)cc1 (configuration not stated),12.8%,-8.1%,x,x,-9.5%,-5.7%
OCC[C@H]1C[C@@H](O)[C@H](O)[C@]2(CCCCO2)O1,2.1%,-0.7%[10 µM],x,x,-17.8%[9.22 µM],x
O=C(O)c1cc([N+](=O)[O-])ccc1NCCO,-2.2%,17.4%[10 µM],9.6,-10.2%,-12.7%,3.0%
Cc1nc2ccccc2c(=O)n1NC(=O)c1ccco1,5.4%,-15.0%[10 µM],298.7,-20.8%,-2.8%,3.0%
Cc1nc2ccccn2c1-c1csc(Nc2cccc(O)c2)n1,6.7%,u,x,x,22.3%[9.22 µM],5.3%
COc1ccc(CN2CCN(C(C)C)C(CCO)C2)cc1Cn1cncn1 (configuration not stated),-9.4%,-7.0%,x,x,-8.5%,7.2%
C=CCN1C(=O)/C(=c2\sc3nc(=O)c(Cc4ccccc4)nn3c2=O)c2ccccc21,11.2%,24.8%[10 µM],x,x,16.9%[9.22 µM],3.55µM*
CCc1nc(C)cc2c1sc1ccccc12,-0.6%,2.8%[10 µM],x,x,7.1%[9.22 µM],x
CCOC(=O)c1c(NC(=S)NCC2CCCO2)sc(C)c1C (configuration not stated),-1.3%,-23.2%,x,x,4.4%,17.8µM*
O=C(CN1CCOCC1)n1c2ccccc2c2ccccc21,0.2%,-8.4%[10 µM],50.6,-2.5%,2.82µM*,5.0%
COc1ccc(/C=C2\NC(=S)N(CC3CCCO3)C2=O)c(OC)c1C (configuration not stated),3.4%,21.4%,16.4,-17.4%,21.7%[9.22 µM],0.447µM*
COC(=O)c1ccc(C2C(C#N)=C(N)Oc3cc(C)n(C)c(=O)c32)cc1 (configuration not stated),12.4%,-12.0%[0.074 µM],37.8,-12.1%,10.2%,25.1µM*
O=C(Nc1ccc(F)cc1)c1cc(S(=O)(=O)N2CCCCC2)cs1,6.6%,-8.6%,-24.3,-6.2%,10µM*,0.6%
O=C(Nc1cccc(S(=O)(=O)N2CCCCC2)c1)c1ccc([N+](=O)[O-])o1,2.3%,u,x,x,u,u
Cc1nc(SCC(=O)OCc2ccccc2)c(C#N)c(-c2ccccc2)c1C(=O)Nc1ccccc1,0.5%,2.0%[10 µM],8.2,-14.0%,7.9%,20µM*
Cc1cccc(Nc2nc(-c3ccc4c(c3)OCCO4)cs2)c1,3.5%,-9.4%,21.8,-7.7%,-7.2%,20µM*
CC#CCN1c2ccccc2[C@]23C[C@@H](C(=O)OC)N(C(=O)CC(C)C)C2=NC(C(=O)OC)=C(C(=O)OC)[C@H]13,0.1%[14.2 µM],10.8%[10 µM],x,-1.3%,x,1.8%[13.5 µM]
O/N=C1/C2C3C(Br)C4C5CC(C1C53)C24 (configuration not stated),-0.1%,x,22.5,-3.4%,0.5%,8.1%
Cc1cc(C)nc(SCC(=O)N/N=C/c2cccn2-c2ccc(O)cc2)n1,3.16µM*,-5.1%,u,-10.1%,-6.4%,-10.6%
O=C1CC(NCc2ccco2)C(=O)N1CCc1ccccc1 (configuration not stated),-0.5%,-5.3%,1.1,-16.7%,1.5%,-14.1%
CCOc1ccccc1Nc1nc(-c2sc(NC(=O)c3ccc([N+](=O)[O-])cc3)nc2C)cs1,-2.0%,-87.7%,-24.1,-2.9%,-2.3%,0.794µM*
SMILES,RGS12 GoLoco inh,HTT ATP protect,PNC inhibitor,HPGD block,HTT aggregate,ALDH1A1 inh
COC(=O)COc1cccc(NS(=O)(=O)c2ccc(NC(C)=O)cc2)c1,7.8%,7.0%,-87.9*,0.0%,-1.9%,9.8%
CN(C)C[C@H]1CCC2=C(C1=O)C(c1ccc(Cl)c(Cl)c1)C1=C(CC[C@H](CN(C)C)C1=O)O2,2.4%[14.2 µM],13.2%[10 µM],x,-15.3%,x,-9.9%[13.5 µM]
NC(=O)[C@@H]1CCCNc2c(I)cc([N+](=O)[O-])cc2C(=O)N[C@@H](CCC(=O)O)C(=O)N[C@@H](CO)C(=O)N1,1.8%,x,21.1,-7.8%,12.8%,6.2%
CC(C)CN(C#N)c1nc(N2CCOCC2)nc(N2CCOCC2)n1,1.1%,-78.1%,u,-11.3%,u,7.94µM*
COc1c2c(cc3c1C(CC(=O)c1c(O)c(OC)c4occc4c1OC)[N+](C)(C)CC3)OCO2 (configuration not stated),2.7%,x,x,-7.4%,x,-12.1%
CC(C)NC(=S)N1CCN(Cc2ccc3c(c2)OCO3)CC1,2.3%,-18.1%[10 µM],x,x,16.3%,22.4µM*
O=C(COc1cccc(Br)c1)N/N=C1\CCSC1,6.7%,-8.4%[10 µM],x,x,0.3%,4.47µM*
CC1CCN(C(=O)C2CCC(CNS(=O)(=O)c3cccc4cccnc34)CC2)CC1 (configuration not stated),7.9%,10.6%,u,0.891µM*,14.0%,u
CCn1c(C)[n+](CCCS(=O)(=O)[O-])c2cc(Cl)c(Cl)cc21,3.98µM*,-4.3%,39.1,-6.4%,u,1.4%
Cc1cn(C2OC(COC(=O)c3ccccc3)C(O)C2O)c(=O)[nH]c1=O (configuration not stated),2.1%,1.5%[10 µM],-88.6*,-7.6%,2.7%,3.1%
CCn1c(CCCOc2ccc(Cl)cc2Cl)n[nH]c1=S,10.9%,24.6%[10 µM],x,x,-5.0%[9.22 µM],u
CCC(=C(c1ccc(OC)cc1)c1ccc(OC)cc1)c1cn(CC(O)CN2CCN(C)CC2)c2ccccc12 (configuration not stated),3.0%,-99.3%,u,-11.6%,15.8µM*,-14.0%
C=CCSC1=C(C#N)C(c2ccccc2Cl)C(C(=O)c2cccs2)C(O)(C(F)(F)F)N1 (configuration not stated),3.8%,21.3%[10 µM],-0.9,-9.3%,17.1%,14.1µM*
CN(C)[C@H]1C(=O)C(C(=O)NCN2CCCC2)=C(O)[C@]2(O)C(=O)C3=C(O)c4c(O)cccc4[C@@](C)(O)[C@H]3C[C@@H]12,-17.7%[21.6 µM],-2.9%[40.3 µM],x,-20.4%,-2.1%[20.6 µM],-1.6%[20.9 µM]
O=S(=O)(Nc1ccc2c(c1)OCCO2)c1cccs1,7.5%,-20.3%[0.074 µM],38.3,14.1µM*,-12.6%,-4.3%
Cc1cccnc1Sc1c([N+](=O)[O-])ncn1C,1.3%,6.9%,38.2,-7.9%,10.9%,15.8µM*

# From PubChem BioAssay
